The source of these data is PubChem BioAssay (NCATS).

Results filed as inconclusive are left out. Active and inactive are the calls of the source. Calls follow the shape of the dose curve; as a rule, active = well fitted cell-killing curve with a large enough effect; inconclusive = small, poorly fitted or top-dose-only effect, or effect the other way; inactive = no such curve, though single readings can be large or run the other way.
Potency is read from the fitted curve at half-maximal effect.

This assay can be described thus: qHTS of pediatric cancer cell lines to identify multiple opportunities for drug repurposing: Confirmatory screen for RD cells (AID 1347124).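 Also: cells exposed to compound for 48 h before viability readout; nearly all actives have a fitted effect of over 65% in size.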 Conditions: RD rhabdomyosarcoma cell viability; series mostly up to 45.9 µM. From the text:
Drug repurposing or repositioning has been offered as a strategy for drug development in oncology programs. This approach has special potential for childhood cancers and other rare or orphan diseases, where the expected return on new drug development has been a disincentive to pharmaceuticals.
In this project we exploit the poly-pharmacology of drugs to discover new indications via phenotypic screening of a panel of 19 well-characterized cell lines derived from solid tumors seen in children and adolescents. The goal is to identify approved drugs with previously unrecognized anticancer properties that has the potential to reveal new mechanisms and biological processes involved in carcinogenesis or drug resistance. We employed a titration-based paradigm (quantitative high-throughput screening or qHTS), where all compounds were tested at multiple concentrations for their effect on cell viability. Concentration-response curves (CRCs) were derived directly from the primary screen, and both potency and efficacy values were used to identify compounds with robust bioactivity profiles. We screened the NIH Chemical Genomics Center (NCGC) Pharmaceutical Collection (NPC) and Mechanism Interrogation Plate (MIPE) small molecule collections of approved and investigational compounds against these cell lines; and measured metabolically active cells after 48 hours of compound treatment as a proxy for cell viability.
Assay Submitter: Nathalia J. Martinez, National Center for Advancing Translational Sciences, National Institutes of Health, Rockville, MD, USA; email: natalia.martinez@nih.gov
[1] Shen, M et al. Quantitative high-throughput phenotypic screening of pediatric cancer cell lines identifies multiple opportunities for drug repurposing. Oncotarget 2017 Dec 19;9(4):4758-4772. PMID 29435139.
The cells were obtained from University of North Carolina (UNC), Pediatric Preclinical Testing Program (PPT), and Coriell Institute (CI).
qHTS cell viability assay:
Cells were assayed in growth media at a density of 500-1,000 cells/well. Five microliters of cells were dispensed into 1,536-well, white, solid-bottom, TC-treated plates (Greiner Bio One) using a multidrop dispenser and incubated at 37 degrees C, 5% CO2, under a humidified atmosphere for 5 hours. Twenty-three nanoliters of compounds and controls (neutral control DMSO or positive control bortezomib at final concentration of 2.3 µM) were subsequently transferred by Kalypsys pintool. For primary screens, the MIPE collection was tested at 11-point dilutions (final concentrations range from 0.78 nM to 46 µM) and the NPC collection at 8-point dilutions (final concentrations range from 0.59 nM to 46 µM). Compounds tested in follow-up screens were assayed at 11-point dilutions. Cells were incubated for 48 hours, followed by addition of 3 µL of CellTiter-Glo (Promega). After a 15 min incubation at room temperature, samples were analyzed for luminescence intensity using a ViewLux High-throughput CCD imager equipped with clear filters.
As for `Cc1cc(Nc2cc(NC(=O)c3c(Cl)cccc3Cl)ccn2)nc(N)n1`, the Potency result is “inactive”. On to `C=CCn1c(=O)c2cnc(Nc3ccc(N4CCN(C)CC4)cc3)nc2n1-c1cccc(C(C)(C)O)n1`, for which the Potency is 737 nM (active). The same measure for `CCNC(=O)Nc1ccc2ncc(Nc3ccc(C)cc3)nc2n1`: “inactive”; for `CC(C)(C)c1cnc(CSc2cnc(NC(=O)C3CCNCC3)s2)o1`: 585 nM (active); for `Cc1[nH]c2ccccc2c1CCNCc1ccc(C=CC(=O)NO)cc1`: “inactive”. Then `COc1ccc(C=Cc2cc(OC)c(OC)c(OC)c2)cc1O`, with 11.7 nM (active). Then `Cc1ccc(NC(=O)C2(c3ccc4c(c3)OC(F)(F)O4)CC2)nc1-c1cccc(C(=O)O)c1`, with 10400 nM (active). For `Cc1nc(Nc2n[nH]c3c2CN(C(=O)N[C@H](CN(C)C)c2ccccc2)C3(C)C)c2sccc2n1`, the Potency entry was “inactive”. As to `CCn1cc(-c2ccnc3[nH]c(-c4cccc(CN(C)C)c4)cc23)c(-c2ccc(NC(=O)N(C)C)cc2)n1`, the Potency is 1040 nM (active). Then `Cc1cn2c(-c3cn[nH]c3)cnc2c(Nc2ccc(C(=O)N3CCNCC3)cc2F)n1`, with “inactive”.

In the case of `CCCCc1nc2cc(C=CC(=O)NO)ccc2n1CCN(CC)CC`, the Potency was 2330 nM (active). The same measure for `Cc1cnc(-c2cnc(NCCNc3ccc(C#N)cn3)nc2-c2ccc(Cl)cc2Cl)[nH]1`: “inactive”; for `Cc1ccc(-c2ncn(-c3ccc(Nc4nccc(-c5cccc(N6CCOCC6)c5)n4)cc3)n2)cn1`: 240 nM (active). Then `Cc1c(NC(=O)OC[C@@H]2COCCN2)cn2ncnc(Nc3ccc4c(cnn4Cc4cccc(F)c4)c3)c12`, with “inactive”. The same measure for `C=CC(=O)Nc1cc2c(Nc3ccc(F)c(Cl)c3)ncnc2cc1C#CC(C)(C)N1CCN(C)CC1`: 6030 nM (active). On to `CC(C)c1cc(C(=O)N2Cc3ccc(CN4CCN(C)CC4)cc3C2)c(O)cc1O`, for which the Potency was 522 nM (active). `COc1cc(Nc2ncc(F)c(Nc3ccc4c(n3)N(COP(=O)(O)O)C(=O)C(C)(C)O4)n2)cc(OC)c1OC`: the Potency was 16500 nM (active). Take `CC[C@H]1CN2CCc3cc(OC)c(OC)cc3[C@H]2C[C@@H]1C[C@@H]1NCCc2cc(OC)c(OC)cc21`: the Potency was 369 nM (active). The same measure for `CC[C@@H]1C(=O)N(C)c2cnc(Nc3ccc(C(=O)NC4CCC(N5CCN(CC6CC6)CC5)CC4)cc3OC)nc2N1C(C)C` (stereo not given in full): “inactive”; for `C=CC(=O)N1CCC[C@@H](n2nc(-c3ccc(Oc4ccccc4)cc3)c3c(N)ncnc32)C1`: “inactive”. The same measure for `O=C(C=Cc1cccc(S(=O)(=O)Nc2ccccc2)c1)NO`: 5370 nM (active); for `COc1cc2c(NC3CCN(C(C)C)CC3)nc(C3CCCCC3)nc2cc1OCCCN1CCCC1`: 26100 nM (active); for `O=C(Nc1ncc(-c2cc(C(F)F)nn2-c2c(Cl)cccc2Cl)s1)C1CC1`: 827 nM (active). The same measure for `CC1(C)CCC(c2ccc(Cl)cc2)=C(CN2CCN(c3ccc(C(=O)NS(=O)(=O)c4ccc(N[C@H](CCN5CCOCC5)CSc5ccccc5)c(S(=O)(=O)C(F)(F)F)c4)cc3)CC2)C1`: “inactive”; for `CC(C)(C)OC(=O)Nc1ccc(-c2cc(C(=O)NCCCCCCC(=O)NO)no2)cc1`: 5220 nM (active). In the case of `Nc1ccccc1NC(=O)c1ccc(CNC(=O)OCc2cccnc2)cc1`, the Potency was 13500 nM (active). Take `CC(C)(C)c1cc(C(C)(C)C)c(NC(=O)c2c[nH]c3ccccc3c2=O)cc1O`: the Potency was 29300 nM (active).

For the compound `CC(C)(C)NC(=O)[C@H]1CN(Cc2cccnc2)CCN1C[C@@H](O)C[C@@H](Cc1ccccc1)C(=O)N[C@H]1c2ccccc2C[C@H]1O`, the Potency result was “inactive”. With `Cc1ccc(C(=O)Nc2ccc(CN3CCN(C)CC3)c(C(F)(F)F)c2)cc1C#Cc1cnc2cccnn12`, the Potency was 20800 nM (active). For the compound `CC[C@@H]1C(=O)N(C)c2cnc(Nc3ccc(C(=O)NC4CCN(C)CC4)cc3OC)nc2N1C1CCCC1`, the Potency is 46.5 nM (active).

Regarding `O=C(C=Cc1cccnc1)NCCCCC1CCN(C(=O)c2ccccc2)CC1`, the Potency entry was “inactive”. Regarding `CNC(=O)c1ccccc1Nc1nc(Nc2ccc(N3CCOCC3)cc2OC)ncc1Cl`, the Potency was 827 nM (active). On to `COc1cc2nccc(Oc3ccc(NC(=O)C4(C(=O)Nc5ccc(F)cc5)CC4)cc3)c2cc1OC`, for which the Potency entry was “inactive”. Regarding `COc1cccc(-c2ccc(NC(=O)C3=C(C(=O)O)CCC3)c(F)c2)c1`, the Potency was 1170 nM (active). Then `CC1(C)O[C@@H]2C[C@@H]3[C@H]4C[C@@H](F)C5=CC(=O)C=C[C@]5(C)[C@@]4(F)[C@@H](O)C[C@]3(C)[C@]2(C(=O)CO)O1`, with 8270 nM (active); and `COc1ccc(OC)c(-c2nnc3ccc(-c4ccc(OC)c(O[C@@H]5CCOC5)c4)nn23)c1`, with 11700 nM (active); and `CC(C)CC(=O)Nc1n[nH]c2c1CN(C(=O)C1CCN(C)CC1)C2(C)C`, with 6570 nM (active).

Consider `CC(C)[C@H](C(=O)Nc1ccc(C(=O)NO)cc1)c1ccccc1`, for which the Potency was 1650 nM (active).

Consider `COc1ccc(F)c(F)c1C(=O)c1cnc(NC2CCN(S(C)(=O)=O)CC2)nc1N`, for which the Potency is 827 nM (active).

On to `CC1(C)OC2=C(C(=O)c3ccccc3C2=O)[C@H](NCc2ccccc2)[C@H]1O`, for which the Potency is 8270 nM (active).
